About 83,000 compounds went through this panel and 20% of them were active in at least one assay; those are over-represented in the sample as a whole.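 Compound tested at a single concentration for 48 hours in 96-well plates; a percent growth value below 10 was scored as active.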 Unmarked numbers belong to inactive results. Activity calls are given as the source filed them.

Common to all, as to assay: NCI-60 one-dose screen, 48 h (100 = growth as untreated, 0 = no growth, -100 = all killed)
Details in all cases: 10 µM unless noted

For experiment [1], the system named is NCI-H23 lung.
Experiment [2] concerns NCI-H226 lung.
The subject of experiment [3] is NCI-H322M lung.
For experiment [4], the system named is HOP-62 NSCLC.
Experiment [5] concerns NCI-H460 lung.
Experiment [6] deals with HOP-92 NSCLC.
Experiment [7] deals with NCI-H522 lung.
Experiment [8] relates to A549/ATCC NSCLC.
Experiment [9] concerns 786-0 renal.
Experiment [10] deals with COLO 205 colon.

Take `O=C(N/N=C/c1ccccc1O)c1ccccc1Nc1ccnc(C(F)(F)F)c1`: the growth in experiment [1] is 30.2%; in experiment [2], -11.7% (active); in experiment [3], 13.1%; in experiment [4], -5.32% (active); in experiment [5], -13.2% (active); in [6], 7.01% (active). In addition, the growth in [7] is 24%; in [8] it was 10.4%; in experiment [9], 0.0938% (active); in [10] it was 14.7%.

Consider `COc1ccc(C2CC(c3ccc4ccccc4c3)=NN2/C=C2\SC(=S)N(NC(=O)Cc3ccccc3Nc3c(Cl)cccc3Cl)C2=O)cc1` (stereo not given), for which the growth in experiment [1] is 40.5%; in experiment [2] it was 45.9%; in experiment [3], 42.8%; in experiment [4], 23.7%; in [5] it was 9.42% (active); in experiment [6] it was 38.5%. For the same compound, the growth was -15.4% (active) in [7], 23.6% in experiment [8], 13.8% in experiment [9] and 55.6% in [10].

With `O=C(Cc1ccccc1Nc1c(Cl)cccc1Cl)NN1C(=O)/C(=C/c2ccc(Br)cc2)SC1=S`, the growth in experiment [1] is 97.5%; in [2] it was 95.6%; in experiment [3], 98.7%; in experiment [4], 104%; in experiment [5], 104%; in [6], 103%. Besides, the growth in experiment [7] is 93.9%; in experiment [8], 99.5%; in experiment [9], 98.9%; in experiment [10] it was 105%.

Consider `CC(=O)c1cc(C(=O)c2ccc3c(c2)Sc2ccccc2N3)n2ccccc12`, for which the growth in [1] is 24.1%; in experiment [2] it was 32.5%; in experiment [3], 24.5%; in experiment [4], 21.8%; in experiment [5], 2.97% (active); in [6] it was 46.1%. Moreover, the growth in experiment [7] was -28.9% (active); in experiment [8], 10.8%; in [9] it was 22.5%; in experiment [10], -55.4% (active).

`CC(C)C1=C[C@@]23CC[C@@H]4[C@](C)(CCC[C@@]4(C)C(=O)N4CCCNCC4)[C@H]2C[C@@H]1[C@H]1C(=O)CCC(=O)[C@H]13`: the growth was 96.4% in experiment [1]; 101% in experiment [2]; 106% in [3]; 97.3% in [4]; 104% in experiment [5]; 101% in experiment [6]. Also, the growth was 91.5% in [7], 101% in experiment [8], 104% in [9] and 134% in experiment [10].

Turning to `CN(C)CCN1C(=O)c2cccc3c(N)ccc(c23)C1=O`, the growth in experiment [1] was 44.3%; in experiment [2], 23.9%; in experiment [3], 58.5%; in [4], 58.1%; in [5], -5.38% (active); in experiment [6], 19.9%. Further, the growth is 7.81% (active) in experiment [7], 6.47% (active) in experiment [8], 36.9% in experiment [9] and 8.15% (active) in [10].

For the compound `COc1ccc(CN2c3ccccc3Oc3ccccc32)cc1F`, the growth in experiment [1] was 71.8%; in experiment [2], 101%; in [3], 91.5%; in experiment [4], 52.1%; in experiment [5], 47.6%; in experiment [6], 66.6%. The growth is -13.2% (active) in experiment [7], 43.7% in [8], 79.2% in [9] and 41.7% in [10].

As to `CC(=O)c1cc2c(N)c(C(=O)Nc3cccc4ccccc34)sc2nc1C`, the growth is 34.6% in experiment [1]; 81.3% in [2]; 45.4% in [3]; 38.9% in experiment [4]; 7.21% (active) in [5]; 61.6% in experiment [6]. For the same compound, the growth is 13% in [7], 22% in experiment [8], 31.6% in [9] and -27% (active) in experiment [10].

Turning to `CCNC(=O)Oc1ccc(/C(=C(\C)c2ccc(Cl)cc2)c2ccc(OCCN3CCCCC3)cc2)cc1`, the growth in [1] is 65.1%; in experiment [2], 78.2%; in experiment [3], 75.2%; in experiment [4], 58.7%; in experiment [5], 22.3%; in [6], 68.8%. Besides, the growth was 80% in experiment [7], 46.1% in [8], 41.9% in experiment [9] and -60.9% (active) in experiment [10].

On to `C#CCOc1ccc2ncnc(NCc3cccc(NC(=O)CCl)c3)c2c1`, for which the growth was 36.6% [8.25 µM] in experiment [1]; 25.3% [8.25 µM] in experiment [2]; 82.3% [8.25 µM] in experiment [3]; 0.209% [8.25 µM] (active) in experiment [4]; 28.2% [8.25 µM] in [5]; 54.4% [8.25 µM] in [6]. Further, the growth in experiment [7] was -62.8% [8.25 µM] (active); in experiment [8], 50.4% [8.25 µM]; in experiment [9], 39.2% [8.25 µM]; in experiment [10], 54% [8.25 µM].

Turning to `Cc1[nH]c(-c2cc(N)ccc2Cl)c2c1C(=O)CCCC2`, the growth in [1] is 36.3%; in experiment [2], 36.1%; in [3], 40.8%; in [4] it was 15.9%; in [5], 57.3%; in experiment [6], 24.5%. The growth in experiment [7] was 16.2%; in [8], 45.2%; in experiment [9] it was 40.1%; in experiment [10] it was 22.6%.

Take `COc1ccc(C2C(C#N)=C(N)Oc3n[nH]c(-c4cccs4)c32)cc1I` (stereo not given): the growth in [1] is 92.8%; in experiment [2] it was 98.3%; in experiment [3] it was 102%; in [4], 81.7%; in experiment [5], 101%; in experiment [6], 88.2%. The growth in experiment [7] is 83.2%; in experiment [8] it was 87.1%; in experiment [9] it was 99.1%; in [10], 117%.

The values above are taken from PubChem BioAssay (NCI).
